According to PubChem BioAssay (NCATS):
Records with an inconclusive call do not appear. Where a call stands in place of a potency, no number is given. Calls of active or inactive are those of the source. Calls come from the whole dose curve; as a rule, active = well fitted inhibition curve with a large enough effect; inconclusive = small, poorly fitted or top-dose-only effect; inactive = flat fitted curve, though single readings scatter.

Test system: MCC-26
Experiment: qHTS assay to identify novel small-molecules to repurpose for Merkel cell carcinoma treatment (AID 1296009); note: nearly all actives have a fitted effect of over 60% in size
Settings: MCC and control cell lines, CellTiter-Glo viability, 72 h; series mostly up to 46 µM
Description: MCC is a rare and aggressive neuroendocrine skin cancer with limited treatment options. Approximately 80% of MCCs have the Merkel cell polyomavirus (MCPyV) DNA integrated into the host genome (virus-positive: VP-MCC) and viral oncogenes drive oncogenesis. The remaining MCCs are virus-negative (VN-MCC) and are caused by UV mutagenesis. To identify novel treatments for VP-MCC and/or VN-MCC we screened three VP-MCC cell lines (WAGA, MKL-1, MKL-2), three VN-MCC cell lines (MCC-13, MCC-26, UISO), and four immortalized, non-transformed control cell lines (HaCaT, HEK293T, CRL7250, NIH-3T3) against ~2,400 compounds in the NCGC Pharmaceutical Collection (NPC) and ~1,900 compounds in the Mechanism Interrogation PlatE (MiPE). Using cell viability as a readout (CellTiter-Glo assay) we found both overlapping and distinct drugs that can be repurposed for the treatment of VP-MCC and VN-MCC.
A high-throughput screen was conducted in 1536-well white flat bottom plates (Corning) on a Kalypsys robotic system. Cell lines WAGA, MKL-1, MKL-2, MCC-13, MCC-26, UISO, HaCaT, HEK293T, CRL7250, and NIH-3T3 were screened against 2 small molecule annotated drug libraries NPC and MIPE in dose response (8 and 11 pt. respectively) measuring cell viability after 72 hours of incubation. […] A 1,536 pintool (Kalypsys) was used to transfer 23 nL of compound in DMSO to the 1,536-well assay plates. After 72 hr incubation at 37 degree celsius, 2.5 uL of CellTiter-Glo (Promega) was dispensed into each well using a BiorapTR. Plates were incubated at room temperature for 10 min, transferred to a ViewLux (PerkinElmer) and the luminescence was recorded using an exposure time of 2 seconds. Relative luminescence units (RLUs) were normalized to in-plate controls (no cells as a positive (cytotoxicity) control, DMSO as negative control) and the normalized data was processed using NCATS in-house software.

SMILES	Potency
O=c1ncn2nc(Sc3ccc(F)cc3F)ccc2c1-c1c(Cl)cccc1Cl	inactive
CCCS(=O)(=O)Nc1ccc(F)c(C(=O)c2c[nH]c3ncc(Cl)cc23)c1F	inactive
CCOc1cc(C=C2C(=O)N(c3ccccc3)N=C2C)cc(Cl)c1OCC(=O)OC	inactive
COc1ccc(-c2oc3cc(OC)ccc3c2C(=O)c2ccc(C#N)cc2)cc1	inactive
OC(CCN1CCCCC1)(c1ccccc1)C1CC2C=CC1C2 (stereo not given)	inactive
C[C@H](NC(=O)Cc1cc(F)cc(F)c1)C(=O)N[C@@H]1C(=O)N(C)c2ccccc2-c2ccccc21	inactive
CCC(=O)N[C@H]1CC[C@H](C(=O)N(C)c2ccc(-c3nc4ccccc4o3)cc2)C1	inactive
COc1ccc(C2=N[C@H](c3ccc(Cl)cc3)[C@H](c3ccc(Cl)cc3)N2C(=O)N2CCNC(=O)C2)c(OC(C)C)c1	inactive
CC1(C)SCCN(S(=O)(=O)c2ccc(OCC#CCO)cc2)[C@@H]1C(=O)NO	inactive
NC(N)=NC(=O)c1nc(Cl)c(N)nc1N	inactive
COc1nc(-c2ccc3c(c2)OCO3)n(-c2ccc(NC(=O)CSc3ccccc3)cc2)n1	inactive
CNC(=O)c1ccc(N2C(=S)N(c3ccc(C#N)c(C(F)(F)F)c3)C(=O)C2(C)C)cc1F	inactive
Cn1c(=O)c(F)c(Nc2ccc(I)cc2F)c2c(=O)n(C[C@@H](O)CO)cnc21	inactive
Cc1ccc(N(CC2=NCCN2)c2cccc(O)c2)cc1	inactive
CCOc1cc(C(=O)Nc2ccc(Cl)c(-c3nc4ccccc4[nH]3)c2)cc(OCC)c1OCC	inactive
Cc1cc(-c2ccc(CC(=O)Nc3ccc(-c4cccnc4)cc3)cc2)ccn1	inactive
Cc1[nH]c(=O)c(C#N)cc1-c1ccc2nccn2c1	inactive
OC[C@H](Cc1ccccc1)Nc1nc(Oc2ccc3c(c2)CCC3)nc2c1ncn2Cc1ccc(-c2ccccc2)cc1	inactive
O=c1n(CCCN2CCN(c3cccc(Cl)c3)CC2)nc2ccccn12	inactive
O=C(O)COCCN1CCN(C(c2ccccc2)c2ccc(Cl)cc2)CC1 (stereo not given)	inactive

SMILES	Potency
Cc1csc(NC(=O)c2sc3nc4c(c(C(F)(F)F)c3c2N)CCC4)n1	inactive
O=C1CCc2cc(OCCCCc3nnnn3C3CCCCC3)ccc2N1	inactive
CCOC(=O)N1CCC(=C2c3ccc(Cl)cc3CCc3cccnc32)CC1	inactive
CN(C)c1ccc(C2Nc3ccc4ccccc4c3C3=C2C(=O)CC(C)(C)C3)cc1Br (stereo not given)	inactive
Cc1cc(C=c2sc3nc4ccccc4n3c2=O)c(C)n1-c1ccccc1	inactive
Nc1nccc(-c2ccc3noc(-c4ccc(Cl)cc4)c3c2)n1	inactive
CN(C)c1ccc(Nc2nc(N)n(C(=O)c3c(F)cccc3F)n2)cc1	inactive
COc1ccc2c3n(c(=NC(=O)c4cccnc4)nc2c1OC)CCN3	inactive
NC(=O)c1ccc(-c2nc(-c3ccc4c(c3)OCCO4)c(-c3ccccn3)[nH]2)cc1	inactive
O=C(Nc1cccnc1)N1CCC(Cc2cccc(Oc3ccc(C(F)(F)F)cn3)c2)CC1	inactive
Cc1cc2c(F)c(Oc3ncnn4cc(OC[C@@H](C)O)c(C)c34)ccc2[nH]1	inactive
CCCC(CCC)C(=O)O	inactive
O=C1[C@H](Cc2ccc(O)cc2)N2C(=O)CCN(C(=O)NCc3ccccc3)[C@H]2CN1Cc1cccc2ccccc12	inactive
O=C(NOC[C@H](O)CO)c1ccc(F)c(F)c1Nc1ccc(I)cc1F	inactive
CCN(CC)CCCC(C)Nc1ccnc2cc(Cl)ccc12 (stereo not given)	inactive
Cc1cc2c(C(C)C)c(O)c(O)c(C=O)c2c(O)c1-c1c(C)cc2c(C(C)C)c(O)c(O)c(C=O)c2c1O	inactive
CC(=O)Oc1ccccc1C(=O)O	inactive
C[C@]12CC[C@H](O)CC1=CC[C@@H]1[C@H]2CC[C@]2(C)C(c3cccnc3)=CC[C@H]12	inactive
COc1ccc2nc(S(=O)Cc3ncc(C)c(OC)c3C)[nH]c2c1 (stereo not given)	inactive
O=C1CCCC2=C1C(c1[nH]ncc1Cl)N=C(Nc1nc3ccccc3o1)N2 (stereo not given)	inactive
